# In ChEMBL document CHEMBL3988442, “University of Dundee, Small-Polar-MMV Screening Library” (2021):
# For some assays here: Entries with a potency or affinity are not part of this list.
# Key:
# Design in all cases: scale not given: direction of the effect not stated beside the values
# [1] = molecular target: Protein translocase subunit SecA (Escherichia coli (strain K12)) (UniProt P10408); experiment: Assay to Identify E. coli SecA ATPase Inhibitors; assay type: functional; conditions: 30 µM
# [2] = molecular target: T1, Ubiquitin-activating enzyme e1, putative (Leishmania donovani (strain BPK282A1)) (UniProt E9BSI1); experiment: Leishmania donovani Ubiquitin Activating Enzyme (LdE1); assay type: functional; conditions: 30 µM
# T1 sequence (whole entry): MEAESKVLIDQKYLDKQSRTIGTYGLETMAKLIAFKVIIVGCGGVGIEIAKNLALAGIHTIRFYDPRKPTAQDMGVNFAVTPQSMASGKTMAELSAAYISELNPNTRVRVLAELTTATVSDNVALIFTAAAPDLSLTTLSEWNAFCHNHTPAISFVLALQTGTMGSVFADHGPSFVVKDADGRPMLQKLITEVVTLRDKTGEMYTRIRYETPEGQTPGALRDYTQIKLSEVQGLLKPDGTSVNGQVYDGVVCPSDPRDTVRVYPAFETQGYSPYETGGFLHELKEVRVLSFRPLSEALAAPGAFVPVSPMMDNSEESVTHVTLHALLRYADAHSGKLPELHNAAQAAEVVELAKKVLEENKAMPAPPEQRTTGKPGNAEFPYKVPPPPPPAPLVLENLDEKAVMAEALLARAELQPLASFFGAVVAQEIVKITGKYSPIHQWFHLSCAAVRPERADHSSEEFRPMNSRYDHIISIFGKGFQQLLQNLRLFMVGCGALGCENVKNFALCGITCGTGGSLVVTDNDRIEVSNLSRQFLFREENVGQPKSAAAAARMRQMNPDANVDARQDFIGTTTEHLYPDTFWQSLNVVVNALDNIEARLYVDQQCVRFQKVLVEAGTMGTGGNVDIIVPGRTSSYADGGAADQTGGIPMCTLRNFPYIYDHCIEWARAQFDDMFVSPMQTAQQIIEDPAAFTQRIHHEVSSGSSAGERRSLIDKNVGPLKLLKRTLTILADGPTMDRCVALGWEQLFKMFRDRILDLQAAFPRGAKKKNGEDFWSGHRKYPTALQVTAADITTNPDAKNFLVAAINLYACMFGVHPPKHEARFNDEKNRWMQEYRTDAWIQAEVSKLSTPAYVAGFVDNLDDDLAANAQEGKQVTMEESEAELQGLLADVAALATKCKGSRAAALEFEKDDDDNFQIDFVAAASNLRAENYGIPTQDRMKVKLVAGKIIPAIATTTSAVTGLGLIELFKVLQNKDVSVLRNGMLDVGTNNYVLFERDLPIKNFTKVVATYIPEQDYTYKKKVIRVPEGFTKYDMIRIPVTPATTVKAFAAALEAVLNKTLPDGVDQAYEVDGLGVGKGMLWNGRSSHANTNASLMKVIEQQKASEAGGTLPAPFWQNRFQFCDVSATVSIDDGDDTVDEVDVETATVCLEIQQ
# [3] = molecular target: AMP-activated protein kinase, AMPK (Homo sapiens) (UniProt P54646+O43741+P54619+Q9UGJ0+Q9Y478+Q13131+Q9UGI9); experiment: AMP-dependent Kinase enzyme assay. An in vitro enzyme assay that detects ADP turnover that is directly proportional to AMPK activity. This uses naive AMPK that is activated during the assay with MK-8722; assay type: functional; conditions: 30 µM
# [4] = molecular target: Sialic acid-binding Ig-like lectin 9 (Homo sapiens) (UniProt Q9Y336); experiment: Hs-Siglec9 ALPHAscreen SOP 20170721; conditions: 10 µM
# [5] = system: Trypanosoma cruzi; experiment: Trypanosoma cruzi phosphomannomutase and mannose-1-phosphate guanylyltransferase assay; assay type: functional; conditions: 10 µM
# [6] = molecular target: T2, Arginase-2, mitochondrial (Homo sapiens) (UniProt P78540); experiment: in vitro enzyme assay to detect the production of urea directly proportional to the activity of Arginase II; assay type: functional; conditions: 33.3 µM; also: in the data most compounds retested in dose-response had high values
# T2 sequence (whole entry): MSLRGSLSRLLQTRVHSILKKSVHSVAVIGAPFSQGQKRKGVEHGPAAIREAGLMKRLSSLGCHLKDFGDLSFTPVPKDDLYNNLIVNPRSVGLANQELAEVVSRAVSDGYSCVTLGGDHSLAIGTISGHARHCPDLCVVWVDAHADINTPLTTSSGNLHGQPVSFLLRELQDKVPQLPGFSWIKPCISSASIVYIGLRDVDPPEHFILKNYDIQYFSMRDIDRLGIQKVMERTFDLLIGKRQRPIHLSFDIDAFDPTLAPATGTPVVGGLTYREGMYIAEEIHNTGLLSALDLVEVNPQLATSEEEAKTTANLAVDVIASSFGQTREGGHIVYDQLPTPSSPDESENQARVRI
# [7] = molecular target: T3, Proteasome subunit beta (Trypanosoma cruzi) (UniProt O96673); experiment: Trypanosoma cruzi proteasome chymotrypsin-like activity (TcProtChymo) assay.; also: in the data most compounds retested in dose-response had high values; assay type: functional; conditions: 9.37 µM
# T3 sequence (whole entry): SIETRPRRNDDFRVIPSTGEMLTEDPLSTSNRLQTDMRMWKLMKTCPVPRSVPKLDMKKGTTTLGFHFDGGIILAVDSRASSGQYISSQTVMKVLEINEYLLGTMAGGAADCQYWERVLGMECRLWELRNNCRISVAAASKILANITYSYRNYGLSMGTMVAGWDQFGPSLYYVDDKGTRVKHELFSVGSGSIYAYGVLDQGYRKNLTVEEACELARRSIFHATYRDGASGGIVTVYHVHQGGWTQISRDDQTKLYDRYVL
# [8] = species on record: Homo sapiens; experiment: To identify inhibition of the IFN signalling (Jak-Stat) pathway via expression of an eGFP reporter gene under the control of an IFN-stimulated response element (ISRE) containing MxA promoter.; assay type: functional; conditions: 30 µM
# [9] = molecular target: T4, Tyrosyl-tRNA synthetase, putative (Trypanosoma cruzi (strain CL Brener)) (UniProt Q4DSP6); experiment: Trypanosoma cruzi tyrosyl tRNA synthetase (TcYRS) _High Tyrosine SOP; assay type: functional; conditions: 30 µM; also: in the data most compounds retested in dose-response had high values
# T4 sequence (whole entry): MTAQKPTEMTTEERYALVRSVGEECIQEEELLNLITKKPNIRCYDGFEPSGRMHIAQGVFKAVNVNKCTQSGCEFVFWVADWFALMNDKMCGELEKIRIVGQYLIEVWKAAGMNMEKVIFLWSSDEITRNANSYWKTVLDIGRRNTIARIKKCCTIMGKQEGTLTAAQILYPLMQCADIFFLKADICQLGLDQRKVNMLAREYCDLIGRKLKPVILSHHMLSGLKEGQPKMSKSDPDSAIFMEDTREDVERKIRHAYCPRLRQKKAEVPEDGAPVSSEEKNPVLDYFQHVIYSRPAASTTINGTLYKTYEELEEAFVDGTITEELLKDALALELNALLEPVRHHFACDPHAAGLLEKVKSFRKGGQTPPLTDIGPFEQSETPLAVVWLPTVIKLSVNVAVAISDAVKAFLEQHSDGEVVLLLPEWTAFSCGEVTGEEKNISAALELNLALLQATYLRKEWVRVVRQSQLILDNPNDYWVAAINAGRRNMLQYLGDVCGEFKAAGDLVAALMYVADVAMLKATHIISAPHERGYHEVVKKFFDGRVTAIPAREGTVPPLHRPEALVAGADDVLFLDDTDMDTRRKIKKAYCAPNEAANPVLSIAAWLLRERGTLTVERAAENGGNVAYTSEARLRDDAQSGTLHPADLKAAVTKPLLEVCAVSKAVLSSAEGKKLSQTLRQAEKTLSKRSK
# [10] = molecular target: T4, Tyrosyl-tRNA synthetase, putative (Trypanosoma cruzi (strain CL Brener)); experiment: Trypanosoma cruzi tyrosyl tRNA synthetase (TcYRS) SOP; assay type: functional; conditions: 30 µM
# [11] = molecular target: Chromo domain-containing protein 1 (Saccharomyces cerevisiae (strain ATCC 204508 / S288c) (Baker's yeast)) (UniProt P32657); experiment: ScCHD-1 Enzyme Inhibition Assay; assay type: functional; conditions: 30 µM; also: in the data most compounds retested in dose-response had high values
# Chromo domain-containing protein 1 (Saccharomyces cerevisiae (strain ATCC 204508 / S288c) (Baker's yeast)), sequence (P32657 whole entry, the tested form may be a part): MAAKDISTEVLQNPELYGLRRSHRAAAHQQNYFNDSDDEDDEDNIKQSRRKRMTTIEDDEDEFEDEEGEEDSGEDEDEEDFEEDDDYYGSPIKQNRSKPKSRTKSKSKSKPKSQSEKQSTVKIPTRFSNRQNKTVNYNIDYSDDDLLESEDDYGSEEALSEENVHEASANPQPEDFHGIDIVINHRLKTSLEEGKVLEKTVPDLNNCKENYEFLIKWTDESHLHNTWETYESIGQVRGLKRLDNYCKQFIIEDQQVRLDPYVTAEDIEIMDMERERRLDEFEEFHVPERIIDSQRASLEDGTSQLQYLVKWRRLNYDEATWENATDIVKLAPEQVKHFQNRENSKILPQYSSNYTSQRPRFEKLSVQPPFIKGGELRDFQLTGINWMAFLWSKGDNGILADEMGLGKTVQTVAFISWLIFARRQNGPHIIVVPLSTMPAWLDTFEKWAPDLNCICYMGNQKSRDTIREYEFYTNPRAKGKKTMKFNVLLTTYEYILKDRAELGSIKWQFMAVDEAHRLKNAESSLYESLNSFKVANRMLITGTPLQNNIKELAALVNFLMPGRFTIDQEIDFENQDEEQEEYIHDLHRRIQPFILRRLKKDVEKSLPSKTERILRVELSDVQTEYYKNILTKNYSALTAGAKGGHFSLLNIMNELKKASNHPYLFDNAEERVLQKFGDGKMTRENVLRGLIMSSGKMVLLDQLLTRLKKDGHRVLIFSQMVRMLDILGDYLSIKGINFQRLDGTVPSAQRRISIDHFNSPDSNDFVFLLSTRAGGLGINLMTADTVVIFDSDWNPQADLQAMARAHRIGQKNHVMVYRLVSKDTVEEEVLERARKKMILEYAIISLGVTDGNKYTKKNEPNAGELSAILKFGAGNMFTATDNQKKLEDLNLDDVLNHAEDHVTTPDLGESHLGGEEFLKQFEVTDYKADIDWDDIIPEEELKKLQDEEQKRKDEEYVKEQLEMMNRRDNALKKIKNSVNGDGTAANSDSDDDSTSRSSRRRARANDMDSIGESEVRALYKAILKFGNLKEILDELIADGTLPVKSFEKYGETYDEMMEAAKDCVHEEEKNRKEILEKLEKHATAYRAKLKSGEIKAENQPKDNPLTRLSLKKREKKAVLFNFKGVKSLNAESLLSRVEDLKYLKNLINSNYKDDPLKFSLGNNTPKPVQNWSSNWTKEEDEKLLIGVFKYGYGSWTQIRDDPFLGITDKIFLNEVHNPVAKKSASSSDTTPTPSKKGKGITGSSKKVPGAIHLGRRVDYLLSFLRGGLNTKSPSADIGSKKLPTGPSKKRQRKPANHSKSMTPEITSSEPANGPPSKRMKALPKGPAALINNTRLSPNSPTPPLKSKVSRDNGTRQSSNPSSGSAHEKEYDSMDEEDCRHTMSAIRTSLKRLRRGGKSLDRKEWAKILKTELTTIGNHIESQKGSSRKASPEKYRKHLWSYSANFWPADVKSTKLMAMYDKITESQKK
# Sialic acid-binding Ig-like lectin 9 (Homo sapiens), sequence (Q9Y336 whole entry): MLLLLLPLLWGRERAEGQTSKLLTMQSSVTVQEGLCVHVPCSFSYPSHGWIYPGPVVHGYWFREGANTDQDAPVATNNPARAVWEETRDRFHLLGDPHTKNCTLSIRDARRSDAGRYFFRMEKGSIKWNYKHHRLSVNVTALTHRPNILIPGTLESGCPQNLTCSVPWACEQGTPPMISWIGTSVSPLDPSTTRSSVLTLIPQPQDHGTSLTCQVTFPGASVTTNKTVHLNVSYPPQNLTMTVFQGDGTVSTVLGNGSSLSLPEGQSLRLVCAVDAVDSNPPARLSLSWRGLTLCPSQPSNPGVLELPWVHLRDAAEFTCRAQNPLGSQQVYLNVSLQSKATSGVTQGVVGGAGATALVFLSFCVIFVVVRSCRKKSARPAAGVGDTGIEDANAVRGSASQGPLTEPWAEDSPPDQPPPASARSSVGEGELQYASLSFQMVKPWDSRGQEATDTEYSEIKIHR
# Protein translocase subunit SecA (Escherichia coli (strain K12)), sequence (P10408 whole entry): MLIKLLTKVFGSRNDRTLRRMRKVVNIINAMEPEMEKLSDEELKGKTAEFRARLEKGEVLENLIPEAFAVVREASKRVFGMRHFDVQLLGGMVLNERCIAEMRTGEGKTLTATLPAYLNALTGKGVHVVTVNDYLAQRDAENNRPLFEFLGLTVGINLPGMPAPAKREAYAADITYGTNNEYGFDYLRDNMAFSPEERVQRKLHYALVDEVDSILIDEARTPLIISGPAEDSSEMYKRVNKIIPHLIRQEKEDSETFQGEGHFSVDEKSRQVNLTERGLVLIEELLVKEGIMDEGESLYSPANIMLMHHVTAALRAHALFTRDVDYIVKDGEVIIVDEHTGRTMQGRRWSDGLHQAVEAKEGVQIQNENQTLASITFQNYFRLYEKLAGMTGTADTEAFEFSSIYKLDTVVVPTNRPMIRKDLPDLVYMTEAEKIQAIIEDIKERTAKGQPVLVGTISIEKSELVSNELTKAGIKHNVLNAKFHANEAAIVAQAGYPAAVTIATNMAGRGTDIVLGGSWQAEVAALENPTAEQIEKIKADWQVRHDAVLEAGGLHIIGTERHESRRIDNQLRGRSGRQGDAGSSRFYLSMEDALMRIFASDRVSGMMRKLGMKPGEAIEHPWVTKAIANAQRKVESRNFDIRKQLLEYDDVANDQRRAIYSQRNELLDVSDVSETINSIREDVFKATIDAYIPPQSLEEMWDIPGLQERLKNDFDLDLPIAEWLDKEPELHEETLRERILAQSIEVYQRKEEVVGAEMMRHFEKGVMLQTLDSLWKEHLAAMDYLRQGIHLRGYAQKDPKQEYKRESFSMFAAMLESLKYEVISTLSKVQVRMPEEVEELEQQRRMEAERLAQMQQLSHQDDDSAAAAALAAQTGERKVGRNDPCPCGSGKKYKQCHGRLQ
Structure (SMILES),Percent Effect [1] [%],Percent Effect [2] [%],Percent Effect [3] [%],Percent Effect [4] [%],Percent Effect [5] [%],Percent Effect [6] [%],Percent Effect [7] [%],Percent Effect [8] [%],Percent Effect [9] [%],Percent Effect [10] [%],Percent Effect [11] [%]
CC(C)(C)CC(=O)N1CC[C@@H]2[C@H](CC1)N(S(C)(=O)=O)CCS2(=O)=O,-2.22,16.2,-9.04,3.69,5.27,15,9.89,8.9,8.91,20.7,-8.05
CN(C)S(=O)(=O)N1CCCC1CC(=O)c1cccs1 (stereo unspecified),2.35,2.7,-3.98,2.64,1.74,11.9,-0.862,16.6,-2.65,4.88,-1.64
O=C(c1cccc(=O)[nH]1)N(Cc1ccsc1)CC1CCCO1 (stereo unspecified),-0.641,10.8,-7.24,6.17,-0.386,2.86,12.8,11.3,7.94,17.1,-1.82
CN1CCCN(C(=O)NCc2csc(Br)c2)CC1,-5.63,10.8,-0.581,13.3,0.0929,3.88,3.05,15.4,6.93,18.3,-0.533
Cc1nc(C)n(CC2CCCN(CCc3ccccn3)C2)n1 (stereo unspecified),-8.02,13.9,-5.61,-6.83,2.36,-1.07,1.2,3.25,3.12,15.2,-36.4
Cc1nc(CN2C(=O)C[C@H]3[C@H]2CCN3C2CCOCC2)cs1,-2.26,11,-0.758,4.06,0.595,-2,8.3,-4.37,3.12,11.1,-3.21
COc1cccc(C(=O)N2CCc3ncnc(C)c3CC2)c1,-2.5,2.74,-0.34,2.4,-5.16,0.399,10.4,2.5,6.25,11.1,-8.63
Cc1cc(CN2CCN(C(=O)c3sccc3C3CC3)CC2)on1,-1.18,10.4,2.54,-6.72,-7.35,1.05,9.62,18.1,4.76,18.8,-15.4
CN1CCC(NC(=O)NCc2csc(Br)c2)CC1,-2.29,13.5,4.89,6.05,3.25,-3.88,10.4,2.14,9.9,18.3,-4.58
CCCS(=O)(=O)c1ncc(CN2CCC(CO)CC2)n1CC1CCCO1 (stereo unspecified),0.687,-6.94,-2.25,-1.43,-5.34,0.442,4.74,-4.14,0,-7.69,5.71
CCCc1cc(C(=O)N(C)Cc2cnc3ccccc3n2)n(C)n1,-7.11,5.2,2.82,6.76,2.06,11,8.82,7.96,7.53,11.1,2.1
CCN(CC)C1CCN(C(=O)NCc2c(C)noc2C)CC1,-3.56,5.48,-3.43,2.27,0.198,-3.59,10.9,-3.14,7.29,13.6,-1.04
Cc1nc(C)n(C2CCCN(C(=O)c3ccc(NC4CC4)nc3)C2)n1 (stereo unspecified),-2.93,-5.41,2.71,10.3,2.14,-4.25,-3.77,8.24,1.98,6.1,4.04
CC(C)N(C)C(=O)C1=NOC2(CCN(C(=O)c3ccc(Cl)cc3)C2)C1 (stereo unspecified),-0.137,5.48,1.89,5.19,-7.54,-1.6,17.6,27.1,8.33,8.64,-3.93
O=C1CCCN1CC1CN(C(=O)CC2CCCC2)Cc2nccn2C1 (stereo unspecified),-4.26,7.79,4.17,6.88,-1.08,0.645,11.7,-6.04,4.23,11.5,-9.36
O=C(Cc1ccc2c(c1)OCCO2)N1CCCC(n2cccn2)C1 (stereo unspecified),2.92,2.6,13.7,-3.29,1.08,2.74,3.15,22.6,-7.62,-2.35,-15
